Measured potencies and affinities stand elsewhere.
Key:
[1] = test system: Staphylococcus aureus; conditions: Concentration 32 ug.mL-1;; ASSAY_TEST Inhibition of Bacterial Growth; detection method Absorption (OD600); MEDIA CAMHB; plate type 384well; NBS; CORNING #3640; time 18 hr
[2] = test system: Escherichia coli; conditions: Concentration 32 ug.mL-1;; ASSAY_TEST Inhibition of Bacterial Growth; detection method Absorption (OD600); MEDIA CAMHB; plate type 384well; NBS; CORNING #3640; time 18 hr

Compound: COc1ccc(NC(=O)CSc2nc3ccccc3n3c(C(C)C)nnc23)cc1Cl
- Inhibition [1]: -3.22%
- Inhibition [2]: -5.08%

Compound: O=C(CSc1nc2ccccc2n2cnnc12)Nc1cccc(Br)c1
- Inhibition [1]: -6.77%
- Inhibition [2]: -14.46%

Compound: Cc1ccc(-c2cc3c4nn(CC(=O)Nc5cc(F)ccc5C)c(=O)n4ccn3n2)cc1C
- Inhibition [1]: 8.9%
- Inhibition [2]: -4.51%

Compound: COc1ccc(NC(=O)Cn2nc3nc(N4CCOCC4)ccn3c2=O)cc1Cl
- Inhibition [1]: 7.8%
- Inhibition [2]: -5.98%

Compound: CC(C)c1ccc(NC(=O)CSc2nc3ccccc3n3cnnc23)cc1
- Inhibition [1]: 8.55%
- Inhibition [2]: -4.05%

Compound: COc1cccc(NC(=O)Cn2nc3c(N4CCCC4)nccn3c2=O)c1
- Inhibition [1]: -2.28%
- Inhibition [2]: -3.58%

Compound: CCc1nnc2c(SCC(=O)Nc3cc(Cl)ccc3OC)nc3ccccc3n12
- Inhibition [1]: 7.98%
- Inhibition [2]: 4.84%

Compound: COc1cc(NC(=O)Cn2nc3ccc(SCc4ccc(Cl)cc4)nn3c2=O)cc(OC)c1
- Inhibition [1]: -3.52%
- Inhibition [2]: -10.62%

Compound: COc1cccc(-n2ccn3c(SCC(=O)c4ccc(C)cc4C)nnc3c2=O)c1
- Inhibition [1]: 12.17%
- Inhibition [2]: -2.43%

Compound: Cc1cccc(NC(=O)Cn2nc3c(SCc4ccccc4)nccn3c2=O)c1C
- Inhibition [1]: -0.26%
- Inhibition [2]: -6.74%

Compound: Cc1cc2nn(CC(=O)NCc3ccccc3)c(=O)n2c(Nc2ccc(C)c(F)c2)n1
- Inhibition [1]: -14.43%
- Inhibition [2]: -0.54%

Compound: Cc1ccc(Sc2nccn3c(=O)n(CC(=O)Nc4ccc(F)c(Cl)c4)nc23)c(C)c1
- Inhibition [1]: -12.28%
- Inhibition [2]: -15.97%

Compound: COc1ccc(CNC(=O)Cn2nc3c(SCc4ccc(Cl)cc4)nccn3c2=O)cc1
- Inhibition [1]: -6.61%
- Inhibition [2]: -12.31%

Compound: Cc1cc(NC(=O)Cn2nc3ccc(SC(C)(C)C)nn3c2=O)ccc1Br
- Inhibition [1]: -0.85%
- Inhibition [2]: -5.34%

Compound: O=C(CSc1nnc2c(=O)n(-c3ccccc3)ccn12)Nc1cccc(Cl)c1
- Inhibition [1]: 1.05%
- Inhibition [2]: -12.66%

Compound: O=S(=O)(c1ccc2nncn2c1)N(Cc1cc(F)cc(F)c1)c1ccccc1
- Inhibition [1]: 0.37%
- Inhibition [2]: -13.22%

Compound: Cc1ccc(Cn2c(=O)c3ccccc3n3c(=O)n(CC(=O)Nc4ccc5c(c4)OCCO5)nc23)cc1
- Inhibition [1]: 6.52%
- Inhibition [2]: 1.04%

Compound: COc1cc(OC)c(NC(=O)Cn2nc3c(N4CCOCC4)nccn3c2=O)cc1Cl
- Inhibition [1]: 4.84%
- Inhibition [2]: -1.96%

Compound: COc1cccc(Oc2nccn3c(=O)n(CC(=O)NCc4ccccc4Cl)nc23)c1
- Inhibition [1]: 11.84%
- Inhibition [2]: 2.87%

Compound: COc1ccc(CNC(=O)CSc2nnc3c4cc(-c5ccc(C)cc5)nn4ccn23)cc1
- Inhibition [1]: 4.45%
- Inhibition [2]: -3.09%

Compound: Cc1ccc(-c2ccc3nn(CC(=O)Nc4ccc(C(C)C)cc4)c(=O)n3n2)cc1C
- Inhibition [1]: -10.47%
- Inhibition [2]: -13.87%

Compound: O=C(Cn1nc2ccc(Sc3cccc(F)c3)nn2c1=O)Nc1cccc(C(F)(F)F)c1
- Inhibition [1]: 5.63%
- Inhibition [2]: -8.75%

Compound: COc1cc(OC)c(NC(=O)Cn2nc3c(SC4CCCCC4)nccn3c2=O)cc1Cl
- Inhibition [1]: 7.52%
- Inhibition [2]: -4.1%

Compound: Cc1nnc2c(S(=O)(=O)N(Cc3ccccc3F)c3cc(F)cc(F)c3)cccn12
- Inhibition [1]: -8.28%
- Inhibition [2]: 2.33%

Compound: Cc1ccc(-n2ccn3c(=O)n(Cc4ccccc4F)nc3c2=O)cc1C
- Inhibition [1]: 8.2%
- Inhibition [2]: -3.66%

Compound: Cc1cc(C)c(NC(=O)Cn2nc3c(Sc4ccccc4)nccn3c2=O)c(C)c1
- Inhibition [1]: 5.4%
- Inhibition [2]: -7.73%

Compound: COc1ccccc1-n1ccn2c(SCc3ccc(Cl)cc3)nnc2c1=O
- Inhibition [1]: 7.4%
- Inhibition [2]: -9%

Compound: CCc1nnc2ccc(S(=O)(=O)N(Cc3ccc(OC)cc3)c3ccc(F)cc3)cn12
- Inhibition [1]: 4.6%
- Inhibition [2]: -5.2%

Compound: O=C(CSc1nnc2c(=O)n(-c3cccc(F)c3)ccn12)N1CCN(c2ccc(F)cc2)CC1
- Inhibition [1]: 3.76%
- Inhibition [2]: 1.02%

Compound: COc1ccc(-c2cc3c4nn(CC(=O)Nc5cc(C)ccc5C)c(=O)n4ccn3n2)cc1
- Inhibition [1]: 3.16%
- Inhibition [2]: 2.02%

Compound: O=C(Cn1nc2c(Sc3cccc(F)c3)nccn2c1=O)Nc1ccc(F)c(Cl)c1
- Inhibition [1]: -0.79%
- Inhibition [2]: -15.42%

Compound: Cc1cc2nn(CC(=O)Nc3ccc(F)c(F)c3)c(=O)n2c(Nc2ccc(F)c(C)c2)n1
- Inhibition [1]: 9.7%
- Inhibition [2]: -3.91%

Compound: CCOc1ccc(-c2nc(CSc3nc4ccccc4n4c(C)nnc34)c(C)o2)cc1
- Inhibition [1]: 7.53%
- Inhibition [2]: 1.84%

— ChEMBL document CHEMBL4513146, “CO-ADD screening of Karazin Kharkiv National University (Ukraine) compounds”
